Data taken from PubChem BioAssay AID463173 (ICCB-Longwood Screening Facility, Harvard Medical School, 2010).
In all, about 52,000 compounds went through this assay and about 4,300 (8.3%) were called active. Cut-off read from the data, not from the text of the source: active = survival mostly below about 52% (no sharp cut-off); inactive = mostly above about 56%. Shown is part of a subset that was picked to be rich in actives.

Each compound was assayed on DeltatarO mutant (assay: growth inhibition of S. aureus wild type versus tarO mutant, primary screen, teichoic acid synthesis inhibitors, RN4220, OD600 (AID 463173)). Conditions: OD600, 18 h, stronger effect = lower value, screened at 18.75 µg/mL (by protocol).
`Cc1ccc(NS(=O)(=O)c2ccc3c(c2)CCN3C(=O)C2CC2)c(C)c1` was tested, and the survival was 58% (inactive). `CCCCN1C(=O)c2[nH]nc(-c3ccccc3O)c2C1c1cccc(OCc2ccccc2)c1` (centres undefined) was tested, and the survival was 18% (active). `COc1ccc(/C=C\c2onc(C)c2S(=O)(=O)N2CCC(C(=O)Nc3cccc(C)c3C)CC2)cc1` was tested, and the survival was 68% (inactive). For `COc1ccc(S(=O)(=O)N2CCN(c3ccccc3F)CC2)cc1-c1noc(C)n1`, the survival was 59% (inactive). With `CCOc1ccc(-c2c(C)nn3c(C)c(C(=O)NCCc4ccccc4)cnc23)cc1OCC` the survival was 54% (inactive). With `CCCC1=Nc2cc(C(=O)N3CCC(C(=O)OCC)CC3)ccc2Sc2ccccc21` the survival was 79% (inactive). For `CC(C)(C)CC(=O)NCC(c1ccc2c(c1)OCO2)N1CCOCC1` (centres undefined), the survival was 80% (inactive). For `COc1ccc(OCC(=O)NCCS(=O)(=O)N2CCN(c3cccc(Cl)c3)CC2)cc1`, the survival was 85% (inactive). For `O=C(CSc1ncc(-c2ccccc2)[nH]1)Nc1cccc(O)c1`, the survival was 89% (inactive). In the case of `COc1ccc(-c2noc(CNC(=O)c3cc(OC)c(OC)c(OC)c3)n2)cc1`, the survival is reported as 55% (inactive). In the case of `Cn1c(C(=O)N2CCCC(C(=O)N3CCN(c4ccccc4)CC3)C2)cc2sccc21` (centres undefined), the survival is reported as 89% (inactive). In the case of `CCc1cccc(C)c1NC(=O)C1CCN(c2nn3c(=O)cc(C)nc3s2)CC1`, the survival is reported as 119% (inactive). In the case of `COc1ccccc1NC(=O)C1=C(C)Nc2nc(SCc3ccccc3)nn2C1c1ccccn1` (centres undefined), the survival is reported as 65% (inactive). In the case of `Cc1ccc(NC(=O)Cn2cc3c(n2)CCCC3)cc1Cl`, the survival is reported as 87% (inactive). With `COc1ccc2c(C)cc(SCC(=O)Nc3nsc(-c4ccc(C(C)(C)C)cc4)n3)nc2c1` the survival was 56% (inactive). In the case of `Cc1c(NC(=O)Nc2ccccc2C(F)(F)F)c(=O)n(-c2ccccc2)n1C`, the survival is reported as 92% (inactive). `CCOC(=O)C1CCCN(C(=O)c2cc3c(Cl)nc4ccccc4c3s2)C1` (centres undefined) was tested, and the survival was 26% (active). `COc1ccc2c(c1)cc1c(=O)n(CC(=O)NCCCOC(C)C)nc(C)n12` was tested, and the survival was 80% (inactive). `CC(=O)N1CCc2nc3sc(C(=O)Nc4ccc(Cl)cc4F)c(N)c3c(C(F)(F)F)c2C1` was tested, and the survival was 75% (inactive). In the case of `COc1ccccc1OCCn1c(COc2cc(C)ccc2C)nc2ccccc21`, the survival is reported as 61% (inactive). `COC(=O)c1ccc(NC(=O)CSc2nc(=O)[nH]c3c2CCCC3)cc1` was tested, and the survival was 75% (inactive). With `Cc1cccc(NS(=O)(=O)c2nnc(NC(=O)c3cccc(C)c3)s2)c1` the survival was 61% (inactive). `COc1ccc(C(=O)Nc2ccc(NC(=O)c3cccs3)cc2)cc1OC` was tested, and the survival was 72% (inactive). With `CCC(C)NC(=O)c1ccc(Cn2c(=O)c3cccn3c3cccnc32)cc1` (centres undefined) the survival was 116% (inactive). For `Cn1nnc2c(NCc3c(F)cccc3F)ncnc21`, the survival was 80% (inactive). With `COc1ccc(CNC(=O)c2nc(S(=O)(=O)Cc3ccccc3)ncc2Cl)cc1` the survival was 18% (active). For `COc1cccc(NC(=O)Cn2c(=O)n(Cc3ccccc3)c(=O)c3ccccc32)c1`, the survival was 125% (inactive). In the case of `Cc1nc(C)c(CCNS(=O)(=O)c2ccc(F)cc2)s1`, the survival is reported as 119% (inactive). For `CC(C)c1cc(-c2nc(-c3ccc(Br)cc3)no2)n[nH]1`, the survival was 95% (inactive). `CC1CCN(c2oc(-c3cccs3)nc2S(=O)(=O)c2ccc(Cl)cc2)CC1` was tested, and the survival was 17% (active). In the case of `CCOC(=O)c1c(C)oc2nc(C)nc(NCC3CCN(Cc4cccc(Cl)c4)CC3)c12`, the survival is reported as 62% (inactive). For `CCOC(=O)c1ccc(CN(Cc2ccc(Cl)cc2Cl)S(=O)(=O)c2cccc(Cl)c2)cc1`, the survival was 80% (inactive). `Cc1csc2nc(COC(=O)c3ccccc3NC(=O)c3cccc(Br)c3)cc(=O)n12` was tested, and the survival was 87% (inactive). For `COc1ccc(N(C)C(=O)Cn2cc(S(=O)(=O)N3CCN(c4ccccc4F)CC3)c3ccccc3c2=O)c(OC)c1`, the survival was 97% (inactive). With `CCOc1ccc(NS(=O)(=O)c2ccc(C(=O)N(C)C)s2)cc1` the survival was 76% (inactive). With `O=C1C2CCCC1C(c1ccc3c(c1)OCO3)NC2c1ccc2c(c1)OCO2` (centres undefined) the survival was 58% (inactive). In the case of `Cc1cc(C)cc(NC2=C(c3ccccc3)C(=O)c3ccccc32)c1`, the survival is reported as 39% (active). With `CCOc1ccc(CCNC(=O)Cn2c(=O)c3cccn3c3ccc(F)cc32)cc1OCC` the survival was 74% (inactive). With `O=C(CSc1ncc(-c2ccccc2)[nH]1)Nc1ccc(Cl)cc1` the survival was 36% (active). `CC1=CC(C)C(/C=N/O)C(C)C1` (centres undefined) was tested, and the survival was 94% (inactive). With `Cc1c(C(=O)OC2CCCC2)[nH]c2c1C(=O)CC(c1ccc(C(C)(C)C)cc1)C2` (centres undefined) the survival was 89% (inactive). For `CCOC(=O)c1c(C)oc2ccc(OCC(N)=O)cc12`, the survival was 100% (inactive). In the case of `Cc1ccc2c(CNCCc3ccccc3)c(C(=O)O)n(Cc3ccccc3C)c2c1`, the survival is reported as 6% (active). `CCOC(=O)c1ccccc1NS(=O)(=O)c1ccc(N2CCCCS2(=O)=O)cc1` was tested, and the survival was 90% (inactive). In the case of `O=C(NCCCN1CCCCC1)c1cc(Sc2ccc(Cl)cc2)nc2ccccc12`, the survival is reported as 17% (active). In the case of `CCOc1ccc(C2c3c(-c4ccccc4O)n[nH]c3C(=O)N2Cc2cccnc2)cc1OC` (centres undefined), the survival is reported as 90% (inactive). In the case of `CCN(Cc1ccccc1)S(=O)(=O)c1ccc(F)c(C(=O)Nc2cc(C(F)(F)F)ccc2Cl)c1`, the survival is reported as 17% (active). With `CC(Sc1nnc2c(n1)[nH]c1ccccc12)C(=O)NC1CC1` (centres undefined) the survival was 60% (inactive). In the case of `COC(=O)c1ccc(NC(=O)N2CCC(CN3CCc4ccccc4C3)CC2)cc1`, the survival is reported as 6% (active). `Cc1cc(C)cc(Nc2cc(C(=O)NCc3ccccc3)c3ccccc3n2)c1` was tested, and the survival was 113% (inactive). `CCOC(=O)c1c(NC(=O)COc2cccc(C)c2C)sc2c1CCCCC2` was tested, and the survival was 64% (inactive). In the case of `COc1ccccc1NC(=O)CC(C)n1nc(C)cc1C` (centres undefined), the survival is reported as 67% (inactive). With `CCn1c(SCc2ccccc2F)nc(=O)c2c(C(=O)OC)cc(C3CC3)nc21` the survival was 52% (active). `Cc1ccc(S(=O)(=O)CCc2nnc(NC(=O)CCCC(=O)Nc3cc(C)on3)s2)cc1` was tested, and the survival was 104% (inactive). In the case of `COc1cccc(N2CC(NC(=O)C3CC3)CC2=O)c1` (centres undefined), the survival is reported as 105% (inactive). In the case of `CCc1nc2nc(C)c(NS(=O)(=O)c3ccc(F)c(C)c3)c(=O)n2[nH]1`, the survival is reported as 123% (inactive). For `COc1cc(NC(=O)CSc2ccc(-c3sc(-c4ccccc4)nc3C)nn2)cc(OC)c1`, the survival was 19% (active). For `CN(Cc1ccccc1)c1ccc(-c2nc(-c3ccccc3)no2)cc1[N+](=O)[O-]`, the survival was 69% (inactive). In the case of `CC(=O)Nc1ccc(S(=O)(=O)N(Cc2ccccc2)Cc2ccccc2)cc1`, the survival is reported as 54% (active). In the case of `CC(C)(C)C(=O)NCC(c1ccc2c(c1)OCO2)N1CCOCC1` (centres undefined), the survival is reported as 0% (active). `CN(C)S(=O)(=O)Nc1ccc(-c2cn3ccsc3n2)cc1` was tested, and the survival was 55% (inactive). For `CCn1c(C(=O)Nc2cc(C)cc(C)c2)cc2sc(Cl)cc21`, the survival was 109% (inactive). `CSc1nc(-c2ccc(Cl)cc2)nn1S(=O)(=O)c1ccc(NC(C)=O)cc1` was tested, and the survival was 43% (active). For `CCN(CC)S(=O)(=O)c1ccc2c(c1)N(CC(=O)NCCCN1CCN(c3ccccc3F)CC1)C(=O)CO2`, the survival was 77% (inactive). `Cc1ccc(C(=O)CSc2nc(C)cc(C)c2C(=O)Nc2cccc(C)c2)cc1` was tested, and the survival was 43% (inactive). For `COC(=O)c1cc(-c2ccc(OC)c(OC)c2)nc2ccccc12`, the survival was 72% (inactive). With `CCOc1ccccc1CNC(=O)c1cc(-c2ccc(C)c(C)c2)nc2ccccc12` the survival was 74% (inactive). With `COc1ccc(C2=C(C(C)=O)Sc3nnc(-c4ccccc4)n3N2C(C)=O)cc1` the survival was 87% (inactive). `CCN1CC=C2C(C#N)=C(N)C(C#N)(C#N)C(c3ccc(OC)c4ccccc34)C2C1` (centres undefined) was tested, and the survival was 108% (inactive). `CCC1=C(c2ccc(C)cc2)S(=O)(=O)N=C1N1CCC(C(=O)Nc2ccccc2C(=O)OC)CC1` was tested, and the survival was 89% (inactive). In the case of `CC(=O)c1cccc(NC(=O)CSc2nc3c(=O)n(C)c(=O)n(C)c3n2C)c1`, the survival is reported as 79% (inactive). `CCn1c(=O)cc(OCC(=O)Nc2cc(OC)c(OC)c(OC)c2)c2ccccc21` was tested, and the survival was 47% (inactive). In the case of `Cc1ccc(S(=O)(=O)Nc2cccc(-c3cn4cccc(C)c4n3)c2)c(C)c1`, the survival is reported as 75% (inactive). `Cc1ccc(-n2ncc3c(N4CCN(CCO)CC4)ncnc32)cc1Cl` was tested, and the survival was 101% (inactive). In the case of `CCCSc1ncc(Cl)c(C(=O)Nc2ccc(S(=O)(=O)N3CCCCC3C)cc2)n1` (centres undefined), the survival is reported as 51% (inactive). `Nc1nc(N)c(S(=O)(=O)c2ccccc2)c(Nc2ccc(Br)cc2)n1` was tested, and the survival was 44% (active). In the case of `CCCN(CCC)C(=O)CSc1nc2sc3c(c2c(=O)n1-c1ccccc1)CCN(C(C)=O)C3`, the survival is reported as 178% (inactive). In the case of `CCOCCc1nn2c(=O)cc(COC(=O)c3ccco3)nc2s1`, the survival is reported as 88% (inactive). For `O=c1c2ccccc2nc(-c2ccc(Cl)cc2)n1CCCCOc1ccc(F)cc1`, the survival was 45% (active). With `CCCS(=O)(=O)N1CC(=O)N(c2ccccc2C)C(C)(C(=O)NC2CCCCC2)C1` (centres undefined) the survival was 75% (inactive). In the case of `COc1cccc(Cn2cc(S(=O)(=O)c3ccc(C)cc3)c(=O)c3cc4c(cc32)OCO4)c1`, the survival is reported as 67% (inactive). For `O=C(Cn1cc(SCc2ccc(Br)cc2)c2ccccc21)N1CCCCC1`, the survival was 80% (inactive). For `CCc1ccc(S(=O)(=O)Nc2ccc(-c3ccc(N4CCCCCC4)nn3)cc2)cc1`, the survival was 95% (inactive). With `CCc1nn(Cc2cc(C)ccc2C)c(=O)c2cc3cc(C)ccc3n12` the survival was 95% (inactive). In the case of `CCc1nn(CC(=O)NCCc2ccc(Cl)cc2)c(=O)c2cc3c(OC)cccc3n12`, the survival is reported as 75% (inactive). `Cc1cc(C)cc(-n2c(C)cc(C(=O)C(=O)Nc3ccccc3F)c2C)c1` was tested, and the survival was 99% (inactive). For `Cc1ccc(Nc2nc(C)cs2)cc1`, the survival was 82% (inactive). With `CCCCOc1cccc(C(=O)Nc2cccc(-c3nc4ncccc4o3)c2C)c1` the survival was 47% (inactive). For `CCc1cccc(C)c1Nc1c(-c2cccs2)nc2ncccn12`, the survival was 73% (inactive).
